This passage reports AC50 and outcome results from PubChem BioAssay (EPA / NIEHS).

Records with an inconclusive call do not appear. Calls of active or inactive are those of the source. The calls were made as follows: active = hit-call score of the fitted dose curve at least 0.9, where 1 is the maximum; inconclusive = response in the unintended direction; inactive = score below 0.9.

Chain of human Ephrin type-A Receptor 1 (EphA1), EPHA1 (gene 2041) (P21709 whole entry, looked up): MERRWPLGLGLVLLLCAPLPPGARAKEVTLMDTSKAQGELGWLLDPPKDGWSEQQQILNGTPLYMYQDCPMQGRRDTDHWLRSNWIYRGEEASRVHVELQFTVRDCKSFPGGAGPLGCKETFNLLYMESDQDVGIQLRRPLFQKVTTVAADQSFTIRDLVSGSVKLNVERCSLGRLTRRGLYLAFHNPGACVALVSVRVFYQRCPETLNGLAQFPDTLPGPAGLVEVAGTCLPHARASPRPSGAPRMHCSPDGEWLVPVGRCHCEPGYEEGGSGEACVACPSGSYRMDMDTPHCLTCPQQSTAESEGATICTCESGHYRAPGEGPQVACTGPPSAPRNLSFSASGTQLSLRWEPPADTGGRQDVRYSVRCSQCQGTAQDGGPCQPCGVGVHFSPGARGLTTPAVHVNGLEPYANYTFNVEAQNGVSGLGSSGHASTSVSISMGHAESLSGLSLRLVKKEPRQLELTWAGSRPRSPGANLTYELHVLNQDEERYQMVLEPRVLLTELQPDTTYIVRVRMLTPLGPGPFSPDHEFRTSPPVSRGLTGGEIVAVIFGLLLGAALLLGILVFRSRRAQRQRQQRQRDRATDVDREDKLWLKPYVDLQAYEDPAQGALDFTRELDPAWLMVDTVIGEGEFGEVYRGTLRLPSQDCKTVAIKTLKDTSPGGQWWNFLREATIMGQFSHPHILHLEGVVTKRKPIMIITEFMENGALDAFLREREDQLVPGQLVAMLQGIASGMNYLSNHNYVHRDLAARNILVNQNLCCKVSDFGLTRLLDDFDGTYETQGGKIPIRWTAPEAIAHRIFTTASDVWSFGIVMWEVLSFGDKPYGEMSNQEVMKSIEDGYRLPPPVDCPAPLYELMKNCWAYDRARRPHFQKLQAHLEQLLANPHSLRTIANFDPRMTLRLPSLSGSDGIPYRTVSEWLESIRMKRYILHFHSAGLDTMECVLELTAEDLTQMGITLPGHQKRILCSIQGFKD
Chain of human Beta-secretase (BACE), BACE1 (gene 23621) (P56817 whole entry, looked up): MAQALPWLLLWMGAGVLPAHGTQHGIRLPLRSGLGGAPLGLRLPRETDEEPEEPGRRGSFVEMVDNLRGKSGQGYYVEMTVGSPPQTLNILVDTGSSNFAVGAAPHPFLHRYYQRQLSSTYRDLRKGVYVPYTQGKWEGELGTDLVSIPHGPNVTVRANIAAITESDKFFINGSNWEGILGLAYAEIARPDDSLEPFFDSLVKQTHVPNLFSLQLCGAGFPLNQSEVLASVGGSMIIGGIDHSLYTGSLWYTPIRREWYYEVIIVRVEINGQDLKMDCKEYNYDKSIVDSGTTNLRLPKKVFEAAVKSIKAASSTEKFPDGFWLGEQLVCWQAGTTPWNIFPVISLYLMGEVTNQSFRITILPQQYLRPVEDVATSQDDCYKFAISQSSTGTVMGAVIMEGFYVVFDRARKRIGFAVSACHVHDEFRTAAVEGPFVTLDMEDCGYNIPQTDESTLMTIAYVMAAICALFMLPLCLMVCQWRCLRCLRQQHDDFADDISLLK
Chain of human Dual Specificity Protein Phosphatase 3 (DUSP3), DUSP3 (gene 1845) (P51452 whole entry, looked up): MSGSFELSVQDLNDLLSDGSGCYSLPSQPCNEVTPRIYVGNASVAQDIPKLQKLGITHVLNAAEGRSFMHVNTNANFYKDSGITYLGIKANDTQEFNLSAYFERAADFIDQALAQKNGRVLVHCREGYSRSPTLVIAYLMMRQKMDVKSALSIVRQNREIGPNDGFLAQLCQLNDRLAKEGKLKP
Chain of human Caspase 5 (CASP5), CASP5 (gene 838) (P51878 whole entry, looked up): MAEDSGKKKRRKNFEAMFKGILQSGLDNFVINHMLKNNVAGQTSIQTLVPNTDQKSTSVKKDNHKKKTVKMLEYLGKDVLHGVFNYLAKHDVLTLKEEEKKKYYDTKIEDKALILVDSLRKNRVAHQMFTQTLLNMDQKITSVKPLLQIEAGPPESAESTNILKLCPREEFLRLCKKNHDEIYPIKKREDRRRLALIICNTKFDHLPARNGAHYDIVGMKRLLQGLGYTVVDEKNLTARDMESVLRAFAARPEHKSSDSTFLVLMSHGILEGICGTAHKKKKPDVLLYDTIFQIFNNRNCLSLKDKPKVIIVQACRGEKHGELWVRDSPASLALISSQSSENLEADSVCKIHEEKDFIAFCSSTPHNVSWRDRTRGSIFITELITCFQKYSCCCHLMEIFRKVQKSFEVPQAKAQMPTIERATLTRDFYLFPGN

The target of the first experiment is Cytochrome P450 2C19 (Homo sapiens) (UniProt P33261). Nature of the experiment: NVS_ADME_hCYP2C19: NovaScreen (NVS) CYP450-related Enzyme Activity (ADME) Assay for human CYP2C19 (AID 2283113).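 As to AC50: potency for inhibition seen as loss of fluorescent signal.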 The procedure, abridged: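 Fluorescence intensity was measured 1 hour after chemicals were added to insect-cell-derived recombinant CYP2C19 with fluorogenic substrate. Decreased signal versus acetonitrile control was taken as reduced enzyme activity; initial testing used 10 uM in duplicate.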
A word on the AC50: it is the midpoint of the concentration-response curve, whichever way the signal moves. Regarding `CN(C)C(=S)SC(=S)N(C)C`, the AC50 is 1.03 µM (active).
As for `CS(=O)(=O)OCCCCOS(C)(=O)=O`, the outcome was inactive.
`Cc1cc(CCC(=O)OCCOCCOCCOC(=O)CCc2cc(C)c(O)c(C(C)(C)C)c2)cc(C(C)(C)C)c1O`: the AC50 was 2.45 µM (active).
In the case of `O=C1OC[C@H](Cc2cccc(O)c2)[C@H]1Cc1cccc(O)c1`, the AC50 was 0.686 µM (active).
Regarding `CSCCC=O`, the AC50 is 0.29 µM (active).

Another experiment addresses human Caspase 5 (CASP5), CASP5 (gene 838) (UniProt P51878). Kind of experiment: NVS_ENZ_hCASP5: NovaScreen (NVS) Enzymatic Assay for human Caspase 5 (CASP5) (AID 2283137). The method in brief: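 Recombinant E. coli-expressed human caspase 5 in a cell-free enzyme assay; fluorescence intensity read 2 hours after chemical dosing. Single-concentration duplicate screen at 25 uM, then concentration-response up to 50 uM for hits; DMSO negative control.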
In the case of `CCCC[O][Al]([O]CCCC)[O]CCCC`, the AC50 was 0.138 µM (active).
Turning to `O=C1c2ccccc2C(=O)c2c(O)ccc(O)c21`, the AC50 is 7.12 µM (active).
For the molecule `CCCCCCCCCCCCCCCC(=O)OC/C=C(C)/C=C/C=C(C)/C=C/C1=C(C)CCCC1(C)C`, the AC50 is 5.57 µM (active).
Turning to `Oc1c(Cl)cc(Cl)c(Cl)c1Cc1c(O)c(Cl)cc(Cl)c1Cl`, the AC50 is 2.9 µM (active).
For the molecule `c1ccc(Oc2ccccc2)cc1`, the call was inactive.
With `c1ccc2cc(Nc3ccc(Nc4ccc5ccccc5c4)cc3)ccc2c1`, the result was inactive.

Another experiment concerns the target human Beta-secretase (BACE), BACE1 (gene 23621) (UniProt P56817). Kind of experiment: NVS_ENZ_hBACE: NovaScreen (NVS) Enzymatic Assay for human Beta-secretase (BACE) (AID 2283140).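 Also: hits are inhibitors that reduce fluorescent substrate signal versus DMSO.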 The procedure, abridged: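 Cell-free fluorescence-intensity assay of recombinant BACE1 expressed in SF9 cells, read 1 hour after dosing. Loss of signal indicates reduced protease activity, fitted relative to DMSO negative control. Primary screen at 25 uM in duplicate; actives followed in concentration series.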
With `CCCCCC(C)=O`, the molecule was classed as inactive.
As for `CC(C)(N=C=O)c1cccc(C(C)(C)N=C=O)c1`, the result was inactive.
On to `CCCC[O][Al]([O]CCCC)[O]CCCC`, for which the molecule was called inactive.
As for `O=C1c2ccccc2C(=O)c2c(O)ccc(O)c21`, the AC50 is 25 µM (active).
For the molecule `CCOCCOCCOCC`, the molecule was called inactive.
With `COC(C)(C)CCO`, the molecule was called inactive.
As to `Oc1c(Cl)cc(Cl)c(Cl)c1Cc1c(O)c(Cl)cc(Cl)c1Cl`, the AC50 is 1.21 µM (active).
Still for that read-out and setting: the value for `c1ccc2cc(Nc3ccc(Nc4ccc5ccccc5c4)cc3)ccc2c1` was 13.1 µM (active); that for `C=C(C)C(=O)OCC(CC)(COC(=O)C(=C)C)COC(=O)C(=C)C` was 17.1 µM (active).

The next experiment has as its target human Dual Specificity Protein Phosphatase 3 (DUSP3), DUSP3 (gene 1845) (UniProt P51452). Nature of the experiment: NVS_ENZ_hDUSP3: NovaScreen (NVS) Enzymatic Assay for human Dual Specificity Protein Phosphatase 3 (DUSP3) (AID 2283152). The procedure, abridged: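 Cell-free assay with recombinant human DUSP3 and fluorogenic substrate, read by fluorescence intensity. Primary screen ran duplicate at 25 uM; actives followed up in concentration series; loss of signal versus DMSO scored.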
For `CCCCCCCCCCCCCCCC(=O)OC/C=C(C)/C=C/C=C(C)/C=C/C1=C(C)CCCC1(C)C`, the AC50 was 25 µM (active).
Same read-out and setting: the value for `CN(C)C(=S)SC(=S)N(C)C` was 0.326 µM (active).
For `NC(=S)NNC(N)=S`, the AC50 is 4.96 µM (active).
`CCCCOC(=O)CCCCCCCC(=O)OCCCC`: the outcome was inactive.
On to `c1ccc2cc(Nc3ccc(Nc4ccc5ccccc5c4)cc3)ccc2c1`, for which the AC50 is 22.4 µM (active).
Take `C=C(C)C(=O)OCC(CC)(COC(=O)C(=C)C)COC(=O)C(=C)C`: the AC50 was 12.4 µM (active).

The target of another experiment is human Ephrin type-A Receptor 1 (EphA1), EPHA1 (gene 2041) (UniProt P21709). Kind of experiment: NVS_ENZ_hEphA1: NovaScreen (NVS) Enzymatic Assay for human Ephrin type-A Receptor 1 (EphA1) (AID 2283158).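 Also: activity is signal loss versus DMSO meaning EphA1 kinase inhibition.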 The procedure, abridged:
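Chemicals first tested in duplicate at 25 uM against recombinant EphA1 with a fluorescent substrate; those passing threshold went to singleton dose-response topping at 50 uM. Activity read 1 h later as mobility-shift fluorescence, loss of signal relative to DMSO.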
In the case of `CC(=O)C(C)O` (stereo not drawn), the outcome was inactive.
Same read-out and setting: to `CC(C)(N=C=O)c1cccc(C(C)(C)N=C=O)c1` belongs “inactive”.
On to `COCCOC(=O)c1ccccc1C(=O)OCCOC`, for which the result was inactive.
For `CCC(C)c1cc([N+](=O)[O-])cc([N+](=O)[O-])c1OC(=O)OC(C)C` (stereo not drawn), the AC50 is 14 µM (active).
The same measure, in the same setting: to `CCN(CC)C(=O)N(CC)CC` belongs 25 µM (active).
Regarding `CCOc1ccc(NC(=O)CC(C)=O)cc1`, the outcome was inactive.
Regarding `C=CC(=O)OCCCC`, the call was inactive.
`C=C(C)C(=O)OCCOCCOCCOCCOC(=O)C(=C)C`: the AC50 was 35.3 µM (active).
The same measure, in the same setting: to `OCCCCC(O)CO` (stereo not drawn) belongs 5.49 µM (active).
`CCCCSCCCC`: the call was inactive.
For the molecule `c1ccc2cc(Nc3ccc(Nc4ccc5ccccc5c4)cc3)ccc2c1`, the outcome was inactive.
As for `Cc1ncc([N+](=O)[O-])n1CCO`, the AC50 was 11.7 µM (active).
